# How the values were obtained:
# Test in all cases: DAPPL (digital affinity profiling via proximity ligation, sequencing); 10 mM Tris-HCl pH 7.5, 50 mM NaCl, 1 mM DTT, 4% glycerol, room temperature, 30 min; GST-TFs on glutathione beads, 16-mer random dsDNA library, 0.1% formaldehyde crosslink after washing; high values mean tight binding
# FLI1 = molecular target: T1, FLI1 (Homo sapiens, UniProt Q01543 1-452); conditions: protein: recombinant; tags: N-terminal GST; dsDNA, one strand shown
# T1 sequence: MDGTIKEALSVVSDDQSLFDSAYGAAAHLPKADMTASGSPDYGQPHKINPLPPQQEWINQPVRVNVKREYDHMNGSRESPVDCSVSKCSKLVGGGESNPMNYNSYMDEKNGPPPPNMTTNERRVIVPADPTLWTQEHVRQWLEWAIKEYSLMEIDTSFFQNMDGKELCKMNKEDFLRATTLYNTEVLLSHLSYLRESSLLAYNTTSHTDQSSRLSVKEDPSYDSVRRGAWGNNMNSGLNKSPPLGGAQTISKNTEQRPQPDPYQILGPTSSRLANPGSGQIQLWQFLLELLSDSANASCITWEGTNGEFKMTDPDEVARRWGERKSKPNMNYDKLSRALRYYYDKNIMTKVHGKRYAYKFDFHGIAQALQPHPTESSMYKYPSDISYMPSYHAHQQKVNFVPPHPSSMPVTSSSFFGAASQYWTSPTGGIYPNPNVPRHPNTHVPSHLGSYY
# Summary of the method: (§1)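 Pools were built from human transcription factors expressed in yeast as GST fusions, captured on glutathione beads and DNA-barcoded, along with a tag-only sample. Incubation with 200 nmole of a 16-mer random double-stranded DNA library lasted 30 min at room temperature in Tris/NaCl/DTT/glycerol buffer, and was followed by washing, 0.1% formaldehyde crosslinking, proximity ligation, PCR amplification and Illumina NextSeq500 sequencing. Binding signal is the quotient of each hexamer's read frequency for a factor and its frequency for the tag-only sample.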
# ELK1 = molecular target: T2, ELK1 (Homo sapiens, UniProt P19419 1-428); conditions: protein: recombinant; tags: N-terminal GST; dsDNA, one strand shown
# T2 sequence: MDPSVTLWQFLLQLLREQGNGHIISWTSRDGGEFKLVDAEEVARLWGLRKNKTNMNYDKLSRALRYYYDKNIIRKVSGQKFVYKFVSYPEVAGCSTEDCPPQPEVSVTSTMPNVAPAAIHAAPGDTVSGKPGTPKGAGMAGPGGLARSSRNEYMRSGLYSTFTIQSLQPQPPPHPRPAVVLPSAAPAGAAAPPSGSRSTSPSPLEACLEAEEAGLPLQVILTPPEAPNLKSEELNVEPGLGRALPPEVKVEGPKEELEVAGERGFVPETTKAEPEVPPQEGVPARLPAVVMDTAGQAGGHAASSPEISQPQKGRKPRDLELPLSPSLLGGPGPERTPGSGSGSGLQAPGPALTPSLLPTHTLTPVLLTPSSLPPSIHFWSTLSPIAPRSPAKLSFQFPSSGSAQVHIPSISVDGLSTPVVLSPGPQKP
# Summary of the method: as §1
# GABPA = molecular target: T3, GABPA (Homo sapiens, UniProt Q06546 1-454); conditions: protein: recombinant; tags: N-terminal GST; dsDNA, one strand shown
# T3 sequence: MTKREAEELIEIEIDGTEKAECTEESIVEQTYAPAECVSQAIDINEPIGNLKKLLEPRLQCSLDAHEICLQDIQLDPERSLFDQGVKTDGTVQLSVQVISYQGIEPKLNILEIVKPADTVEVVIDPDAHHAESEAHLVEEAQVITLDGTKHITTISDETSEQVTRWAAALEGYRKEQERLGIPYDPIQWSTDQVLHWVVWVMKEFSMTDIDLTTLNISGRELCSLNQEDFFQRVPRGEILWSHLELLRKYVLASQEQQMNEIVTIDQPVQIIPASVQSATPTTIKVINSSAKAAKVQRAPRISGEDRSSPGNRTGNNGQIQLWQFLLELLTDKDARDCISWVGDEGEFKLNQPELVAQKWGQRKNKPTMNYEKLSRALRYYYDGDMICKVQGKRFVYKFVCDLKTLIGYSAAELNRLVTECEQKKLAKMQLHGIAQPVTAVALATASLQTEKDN
# Summary of the method: as §1
# ERG = molecular target: T4, ERG (Homo sapiens, UniProt P11308 1-479); conditions: protein: recombinant; tags: N-terminal GST; dsDNA, one strand shown
# T4 sequence: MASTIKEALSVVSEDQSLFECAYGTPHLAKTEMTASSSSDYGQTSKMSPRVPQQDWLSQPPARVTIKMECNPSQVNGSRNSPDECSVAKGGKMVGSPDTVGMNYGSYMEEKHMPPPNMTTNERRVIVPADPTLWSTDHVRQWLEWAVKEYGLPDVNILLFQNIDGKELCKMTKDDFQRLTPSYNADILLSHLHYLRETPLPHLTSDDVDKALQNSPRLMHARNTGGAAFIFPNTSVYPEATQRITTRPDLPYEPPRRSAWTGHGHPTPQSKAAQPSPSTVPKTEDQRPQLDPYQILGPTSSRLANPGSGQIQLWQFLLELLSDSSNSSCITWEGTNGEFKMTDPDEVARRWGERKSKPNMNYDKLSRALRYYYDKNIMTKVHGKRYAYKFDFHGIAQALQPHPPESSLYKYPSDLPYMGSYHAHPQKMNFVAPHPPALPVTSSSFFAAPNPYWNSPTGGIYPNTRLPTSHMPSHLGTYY
# Summary of the method: as §1
# ELF1 = ELF1 (Homo sapiens, UniProt P32519 1-619); conditions: protein: recombinant; tags: N-terminal GST; dsDNA, one strand shown
# Sequence of ELF1 (P32519 whole entry): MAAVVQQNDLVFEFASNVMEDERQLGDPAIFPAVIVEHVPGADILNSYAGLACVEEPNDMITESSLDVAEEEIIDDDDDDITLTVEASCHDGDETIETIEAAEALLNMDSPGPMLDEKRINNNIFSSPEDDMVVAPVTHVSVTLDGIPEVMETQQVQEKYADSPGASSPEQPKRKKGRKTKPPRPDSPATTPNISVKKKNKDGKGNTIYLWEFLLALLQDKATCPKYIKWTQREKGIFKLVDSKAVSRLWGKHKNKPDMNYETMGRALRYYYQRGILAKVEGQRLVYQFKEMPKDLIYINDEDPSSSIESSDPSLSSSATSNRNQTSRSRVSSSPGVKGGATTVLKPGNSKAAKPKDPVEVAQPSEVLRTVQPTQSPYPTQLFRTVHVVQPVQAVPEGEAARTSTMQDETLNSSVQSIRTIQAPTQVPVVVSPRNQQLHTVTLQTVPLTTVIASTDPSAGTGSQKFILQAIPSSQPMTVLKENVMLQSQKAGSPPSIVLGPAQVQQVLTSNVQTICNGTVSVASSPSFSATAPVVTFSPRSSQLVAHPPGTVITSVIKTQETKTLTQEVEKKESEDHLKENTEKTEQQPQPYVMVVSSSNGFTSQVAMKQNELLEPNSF
# Summary of the method: as §1
# EHF = molecular target: T5, EHF (Homo sapiens, UniProt Q9NZC4 1-300); conditions: protein: recombinant; tags: N-terminal GST; dsDNA, one strand shown
# T5 sequence: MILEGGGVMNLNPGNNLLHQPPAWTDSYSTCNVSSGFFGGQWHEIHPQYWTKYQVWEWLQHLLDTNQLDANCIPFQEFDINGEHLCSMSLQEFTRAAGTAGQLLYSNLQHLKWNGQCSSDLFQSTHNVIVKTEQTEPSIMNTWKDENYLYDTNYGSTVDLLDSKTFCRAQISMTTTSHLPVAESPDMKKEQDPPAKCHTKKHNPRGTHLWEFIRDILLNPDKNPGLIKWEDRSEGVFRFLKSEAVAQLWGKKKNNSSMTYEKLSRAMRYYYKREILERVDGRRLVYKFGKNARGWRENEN
# Summary of the method: as §1
# SPI1 = SPI1 (Homo sapiens, UniProt P17947 1-270); conditions: protein: recombinant; tags: N-terminal GST; dsDNA, one strand shown
# Summary of the method: as §1
# SPIB = SPIB (Homo sapiens, UniProt Q01892 1-262); conditions: protein: recombinant; tags: N-terminal GST; dsDNA, one strand shown
# Sequence of SPIB (Q01892 whole entry): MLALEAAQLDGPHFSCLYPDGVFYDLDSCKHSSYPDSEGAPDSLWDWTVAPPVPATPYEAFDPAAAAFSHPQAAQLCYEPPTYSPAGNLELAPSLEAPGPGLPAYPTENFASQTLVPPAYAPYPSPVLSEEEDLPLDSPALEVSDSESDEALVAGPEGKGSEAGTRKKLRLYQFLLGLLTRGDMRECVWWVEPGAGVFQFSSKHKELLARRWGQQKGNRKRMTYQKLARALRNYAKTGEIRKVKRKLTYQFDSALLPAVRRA
# Summary of the method: as §1
# ELK3 = molecular target: T6, ELK3 (Homo sapiens, UniProt P41970 1-407); conditions: protein: recombinant; tags: N-terminal GST; dsDNA, one strand shown
# T6 sequence: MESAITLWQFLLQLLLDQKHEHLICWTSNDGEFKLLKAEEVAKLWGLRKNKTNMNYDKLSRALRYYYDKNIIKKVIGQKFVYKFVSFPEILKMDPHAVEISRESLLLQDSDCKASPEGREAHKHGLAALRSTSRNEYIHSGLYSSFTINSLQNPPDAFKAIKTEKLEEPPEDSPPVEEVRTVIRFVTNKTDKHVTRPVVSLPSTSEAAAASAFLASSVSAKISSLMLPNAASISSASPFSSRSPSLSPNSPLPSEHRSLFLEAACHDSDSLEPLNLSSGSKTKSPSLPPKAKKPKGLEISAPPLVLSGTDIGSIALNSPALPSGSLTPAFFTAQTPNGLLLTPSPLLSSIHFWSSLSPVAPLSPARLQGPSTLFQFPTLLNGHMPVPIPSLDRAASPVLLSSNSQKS
# Summary of the method: as §1
# FEV = molecular target: T7, FEV (Homo sapiens, UniProt Q99581 1-238); conditions: protein: recombinant; tags: N-terminal GST; dsDNA, one strand shown
# T7 sequence: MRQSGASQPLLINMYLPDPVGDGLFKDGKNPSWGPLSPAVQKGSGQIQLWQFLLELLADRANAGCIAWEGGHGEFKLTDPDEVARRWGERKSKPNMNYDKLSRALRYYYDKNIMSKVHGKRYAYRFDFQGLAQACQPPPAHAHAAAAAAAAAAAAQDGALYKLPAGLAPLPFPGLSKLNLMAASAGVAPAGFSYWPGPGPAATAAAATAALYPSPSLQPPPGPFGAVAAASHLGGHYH
# Summary of the method: as §1
# ETV5 = ETV5 (Homo sapiens, UniProt P41161 1-510); conditions: protein: recombinant; tags: N-terminal GST; dsDNA, one strand shown
# Sequence of ETV5 (P41161 whole entry): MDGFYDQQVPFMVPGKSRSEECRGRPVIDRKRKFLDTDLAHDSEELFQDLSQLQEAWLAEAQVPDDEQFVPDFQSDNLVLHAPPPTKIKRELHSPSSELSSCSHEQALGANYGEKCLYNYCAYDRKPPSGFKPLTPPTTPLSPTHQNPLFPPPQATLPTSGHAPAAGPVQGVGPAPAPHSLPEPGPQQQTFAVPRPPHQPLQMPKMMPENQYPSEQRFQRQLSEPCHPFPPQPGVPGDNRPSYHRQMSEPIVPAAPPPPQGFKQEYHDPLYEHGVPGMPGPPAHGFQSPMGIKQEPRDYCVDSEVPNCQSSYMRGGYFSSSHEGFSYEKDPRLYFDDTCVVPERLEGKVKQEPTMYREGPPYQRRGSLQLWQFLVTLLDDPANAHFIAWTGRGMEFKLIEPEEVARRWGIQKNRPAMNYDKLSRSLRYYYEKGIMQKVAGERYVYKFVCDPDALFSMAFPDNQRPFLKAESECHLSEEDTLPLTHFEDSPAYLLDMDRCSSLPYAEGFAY
# Summary of the method: as §1
# HSF1 = HSF1 (Homo sapiens, UniProt Q00613 1-529); conditions: protein: recombinant; tags: N-terminal GST; chain copies: 3; dsDNA, one strand shown
# Sequence of HSF1 (Q00613 whole entry): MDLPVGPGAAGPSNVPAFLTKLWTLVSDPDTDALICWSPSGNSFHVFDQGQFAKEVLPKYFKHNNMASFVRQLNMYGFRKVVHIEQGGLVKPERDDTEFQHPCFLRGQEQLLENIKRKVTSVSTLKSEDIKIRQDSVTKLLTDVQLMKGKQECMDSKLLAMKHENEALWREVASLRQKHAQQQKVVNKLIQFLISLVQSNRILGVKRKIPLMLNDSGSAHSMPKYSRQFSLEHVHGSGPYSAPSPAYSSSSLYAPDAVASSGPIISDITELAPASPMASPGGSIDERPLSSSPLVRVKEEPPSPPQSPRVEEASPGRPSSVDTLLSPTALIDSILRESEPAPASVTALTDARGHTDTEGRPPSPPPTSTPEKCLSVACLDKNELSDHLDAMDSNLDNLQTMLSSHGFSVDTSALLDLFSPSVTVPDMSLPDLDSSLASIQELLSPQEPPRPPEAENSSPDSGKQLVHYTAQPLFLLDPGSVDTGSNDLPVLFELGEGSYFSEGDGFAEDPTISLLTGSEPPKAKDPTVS
# Summary of the method: as §1
# SPIC = molecular target: T8, SPIC (Homo sapiens, UniProt Q8N5J4 1-248); conditions: protein: recombinant; tags: N-terminal GST; dsDNA, one strand shown
# T8 sequence: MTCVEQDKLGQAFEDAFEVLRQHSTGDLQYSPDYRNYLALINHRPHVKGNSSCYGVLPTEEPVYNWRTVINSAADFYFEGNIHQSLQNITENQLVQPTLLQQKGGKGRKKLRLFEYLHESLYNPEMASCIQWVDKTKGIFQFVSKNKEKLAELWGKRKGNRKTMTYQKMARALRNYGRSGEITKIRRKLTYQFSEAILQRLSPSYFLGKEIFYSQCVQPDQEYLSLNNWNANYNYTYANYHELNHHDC
# Summary of the method: as §1
# ELF4 = ELF4 (Homo sapiens, UniProt Q99607 1-663); conditions: protein: recombinant; tags: N-terminal GST; dsDNA, one strand shown
# Sequence of ELF4 (Q99607 whole entry): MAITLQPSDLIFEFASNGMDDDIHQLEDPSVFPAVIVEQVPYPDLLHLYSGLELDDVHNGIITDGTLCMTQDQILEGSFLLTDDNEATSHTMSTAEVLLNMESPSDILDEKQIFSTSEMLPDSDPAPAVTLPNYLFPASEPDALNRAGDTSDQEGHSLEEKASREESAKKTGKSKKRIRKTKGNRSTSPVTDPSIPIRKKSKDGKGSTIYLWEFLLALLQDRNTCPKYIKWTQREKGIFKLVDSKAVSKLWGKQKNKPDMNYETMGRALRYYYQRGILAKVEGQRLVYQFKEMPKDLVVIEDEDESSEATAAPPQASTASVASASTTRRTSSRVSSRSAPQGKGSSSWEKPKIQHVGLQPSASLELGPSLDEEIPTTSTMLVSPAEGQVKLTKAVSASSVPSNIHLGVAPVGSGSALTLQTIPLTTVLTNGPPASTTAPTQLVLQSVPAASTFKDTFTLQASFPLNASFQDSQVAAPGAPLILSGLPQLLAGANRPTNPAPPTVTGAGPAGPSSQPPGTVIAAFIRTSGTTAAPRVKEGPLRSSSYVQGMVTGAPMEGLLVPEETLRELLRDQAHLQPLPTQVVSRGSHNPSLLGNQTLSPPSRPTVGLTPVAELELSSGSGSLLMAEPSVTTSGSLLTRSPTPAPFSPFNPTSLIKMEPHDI
# Summary of the method: as §1
# ELK4 = molecular target: T9, ELK4 (Homo sapiens, UniProt P28324-2 1-405); conditions: protein: recombinant; tags: N-terminal GST; dsDNA, one strand shown
# T9 sequence: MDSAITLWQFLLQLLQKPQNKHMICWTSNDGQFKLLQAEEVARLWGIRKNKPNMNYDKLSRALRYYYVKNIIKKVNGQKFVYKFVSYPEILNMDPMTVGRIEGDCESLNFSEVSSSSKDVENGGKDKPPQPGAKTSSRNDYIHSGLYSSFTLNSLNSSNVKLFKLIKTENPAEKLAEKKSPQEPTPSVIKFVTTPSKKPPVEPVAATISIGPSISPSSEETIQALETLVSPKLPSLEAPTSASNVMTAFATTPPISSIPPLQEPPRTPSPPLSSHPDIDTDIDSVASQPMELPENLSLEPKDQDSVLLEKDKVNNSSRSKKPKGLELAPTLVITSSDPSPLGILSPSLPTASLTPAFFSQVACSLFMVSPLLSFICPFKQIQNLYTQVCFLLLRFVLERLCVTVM
# Summary of the method: as §1
# ETV2 = molecular target: T10, ETV2 (Homo sapiens, UniProt O00321 1-342); conditions: protein: recombinant; tags: N-terminal GST; dsDNA, one strand shown
# T10 sequence: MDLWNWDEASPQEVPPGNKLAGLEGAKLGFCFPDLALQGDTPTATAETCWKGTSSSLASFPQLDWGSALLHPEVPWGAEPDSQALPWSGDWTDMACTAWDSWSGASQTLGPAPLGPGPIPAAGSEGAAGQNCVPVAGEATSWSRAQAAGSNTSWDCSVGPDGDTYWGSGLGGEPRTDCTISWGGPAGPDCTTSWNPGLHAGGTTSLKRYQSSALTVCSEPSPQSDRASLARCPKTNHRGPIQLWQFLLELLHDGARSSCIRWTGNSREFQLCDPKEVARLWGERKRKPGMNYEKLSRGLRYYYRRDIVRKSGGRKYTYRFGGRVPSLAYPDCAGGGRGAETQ
# Summary of the method: as §1
# ELF3 = molecular target: T11, ELF3 (Homo sapiens, UniProt P78545 1-371); conditions: protein: recombinant; tags: N-terminal GST; dsDNA, one strand shown
# T11 sequence: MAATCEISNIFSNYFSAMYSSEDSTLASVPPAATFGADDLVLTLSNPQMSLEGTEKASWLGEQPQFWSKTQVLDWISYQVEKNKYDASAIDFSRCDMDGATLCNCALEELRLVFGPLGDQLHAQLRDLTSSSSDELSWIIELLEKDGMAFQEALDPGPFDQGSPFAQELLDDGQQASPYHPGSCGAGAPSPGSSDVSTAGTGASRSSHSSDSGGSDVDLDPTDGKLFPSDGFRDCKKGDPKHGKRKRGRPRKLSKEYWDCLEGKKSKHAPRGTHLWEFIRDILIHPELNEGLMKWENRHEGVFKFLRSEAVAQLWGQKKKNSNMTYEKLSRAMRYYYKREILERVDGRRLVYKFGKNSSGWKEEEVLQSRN
# Summary of the method: as §1
# ETV1 = ETV1 (Homo sapiens, UniProt P50549 1-477); conditions: protein: recombinant; tags: N-terminal GST; dsDNA, one strand shown
# Sequence of ETV1 (P50549 whole entry): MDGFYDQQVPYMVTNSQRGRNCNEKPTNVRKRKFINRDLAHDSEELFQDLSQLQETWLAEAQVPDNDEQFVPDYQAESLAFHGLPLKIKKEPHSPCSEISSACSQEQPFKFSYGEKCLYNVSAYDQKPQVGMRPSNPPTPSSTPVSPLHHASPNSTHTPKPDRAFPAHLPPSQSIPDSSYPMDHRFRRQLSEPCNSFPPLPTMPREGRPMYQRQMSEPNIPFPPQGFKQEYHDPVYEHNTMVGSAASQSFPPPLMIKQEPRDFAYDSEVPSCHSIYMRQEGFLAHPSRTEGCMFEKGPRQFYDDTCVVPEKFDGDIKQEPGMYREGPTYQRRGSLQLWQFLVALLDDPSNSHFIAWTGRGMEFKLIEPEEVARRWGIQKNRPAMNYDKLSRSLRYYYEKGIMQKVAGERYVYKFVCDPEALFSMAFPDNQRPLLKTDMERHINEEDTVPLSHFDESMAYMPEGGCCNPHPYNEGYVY
# Summary of the method: as §1
sequence,measurement,setting,value
ACCGTC,binding signal,FLI1,"1.25 fold enrichment (6-mer frequency, TF over GST control)"
same,binding signal,ELK1,"1.21 fold enrichment (6-mer frequency, TF over GST control)"
same,binding signal,GABPA,"1.26 fold enrichment (6-mer frequency, TF over GST control)"
same,binding signal,ERG,"1.15 fold enrichment (6-mer frequency, TF over GST control)"
same,binding signal,ELF1,"1.19 fold enrichment (6-mer frequency, TF over GST control)"
same,binding signal,EHF,"1.07 fold enrichment (6-mer frequency, TF over GST control)"
same,binding signal,SPI1,"1.18 fold enrichment (6-mer frequency, TF over GST control)"
same,binding signal,SPIB,"1.09 fold enrichment (6-mer frequency, TF over GST control)"
same,binding signal,ELK3,"1.22 fold enrichment (6-mer frequency, TF over GST control)"
same,binding signal,FEV,"1.17 fold enrichment (6-mer frequency, TF over GST control)"
same,binding signal,ETV5,"1.12 fold enrichment (6-mer frequency, TF over GST control)"
same,binding signal,HSF1,"1.13 fold enrichment (6-mer frequency, TF over GST control)"
same,binding signal,SPIC,"1.2 fold enrichment (6-mer frequency, TF over GST control)"
same,binding signal,ELF4,"1.17 fold enrichment (6-mer frequency, TF over GST control)"
same,binding signal,ELK4,"1.17 fold enrichment (6-mer frequency, TF over GST control)"
same,binding signal,ETV2,"1.29 fold enrichment (6-mer frequency, TF over GST control)"
same,binding signal,ELF3,"1.15 fold enrichment (6-mer frequency, TF over GST control)"
same,binding signal,ETV1,"1.19 fold enrichment (6-mer frequency, TF over GST control)"

# From PMC7862700, “An all-to-all approach to the identification of sequence-specific readers for epigenetic DNA modifications on cytosine”
